# Test results reported in PMC7862700, “An all-to-all approach to the identification of sequence-specific readers for epigenetic DNA modifications on cytosine”.
# Columns and labels:
# Test in all cases: DAPPL (digital affinity profiling via proximity ligation, sequencing); 10 mM Tris-HCl pH 7.5, 50 mM NaCl, 1 mM DTT, 4% glycerol, room temperature, 30 min; GST-TFs on glutathione beads, 16-mer random dsDNA library, 0.1% formaldehyde crosslink after washing; high values mean tight binding
# [1] = biological target: T1, FLI1 (Homo sapiens, UniProt Q01543 1-452); settings: protein: recombinant; tags: N-terminal GST; dsDNA, one strand shown
# T1 sequence: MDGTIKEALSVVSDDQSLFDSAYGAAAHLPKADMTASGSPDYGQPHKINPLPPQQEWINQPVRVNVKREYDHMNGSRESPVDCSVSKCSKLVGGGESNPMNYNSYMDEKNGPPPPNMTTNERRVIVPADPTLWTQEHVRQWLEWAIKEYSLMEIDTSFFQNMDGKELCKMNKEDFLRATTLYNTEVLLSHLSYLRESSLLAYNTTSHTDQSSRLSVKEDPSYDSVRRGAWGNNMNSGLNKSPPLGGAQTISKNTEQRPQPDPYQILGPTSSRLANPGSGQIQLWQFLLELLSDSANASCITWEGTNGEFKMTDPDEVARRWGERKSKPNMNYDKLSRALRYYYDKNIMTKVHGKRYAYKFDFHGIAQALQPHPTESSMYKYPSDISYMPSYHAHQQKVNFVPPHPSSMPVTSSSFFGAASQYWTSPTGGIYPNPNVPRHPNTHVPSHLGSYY
# Outline: (§1)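 Binding signal is defined as a hexamer's read frequency for one factor over its frequency for the tag-only sample. To obtain reads, GST-fused human transcription factors were expressed in yeast, captured on glutathione beads, barcoded with DNA and pooled with that sample. Pools met 200 nmole of a 16-mer random double-stranded DNA library in Tris/NaCl/DTT/glycerol buffer for 30 min at room temperature before washing, 0.1% formaldehyde crosslinking, proximity ligation (BsaI/T4 ligase, 1 h, 37 °C), PCR and Illumina NextSeq500 sequencing.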
# [2] = biological target: T2, ELK1 (Homo sapiens, UniProt P19419 1-428); settings: protein: recombinant; tags: N-terminal GST; dsDNA, one strand shown
# T2 sequence: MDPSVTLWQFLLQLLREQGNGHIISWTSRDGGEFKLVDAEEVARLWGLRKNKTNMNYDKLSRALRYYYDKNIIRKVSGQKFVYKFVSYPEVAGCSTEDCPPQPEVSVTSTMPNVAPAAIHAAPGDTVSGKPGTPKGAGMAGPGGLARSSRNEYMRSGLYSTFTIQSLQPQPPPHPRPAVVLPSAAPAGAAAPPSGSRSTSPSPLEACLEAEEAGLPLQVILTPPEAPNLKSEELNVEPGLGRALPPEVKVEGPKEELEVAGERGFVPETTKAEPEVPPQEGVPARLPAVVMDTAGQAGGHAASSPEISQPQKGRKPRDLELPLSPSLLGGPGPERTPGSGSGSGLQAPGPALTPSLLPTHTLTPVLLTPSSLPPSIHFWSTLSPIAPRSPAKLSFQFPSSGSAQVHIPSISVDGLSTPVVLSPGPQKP
# Outline: as §1
# [3] = biological target: T3, GABPA (Homo sapiens, UniProt Q06546 1-454); settings: protein: recombinant; tags: N-terminal GST; dsDNA, one strand shown
# T3 sequence: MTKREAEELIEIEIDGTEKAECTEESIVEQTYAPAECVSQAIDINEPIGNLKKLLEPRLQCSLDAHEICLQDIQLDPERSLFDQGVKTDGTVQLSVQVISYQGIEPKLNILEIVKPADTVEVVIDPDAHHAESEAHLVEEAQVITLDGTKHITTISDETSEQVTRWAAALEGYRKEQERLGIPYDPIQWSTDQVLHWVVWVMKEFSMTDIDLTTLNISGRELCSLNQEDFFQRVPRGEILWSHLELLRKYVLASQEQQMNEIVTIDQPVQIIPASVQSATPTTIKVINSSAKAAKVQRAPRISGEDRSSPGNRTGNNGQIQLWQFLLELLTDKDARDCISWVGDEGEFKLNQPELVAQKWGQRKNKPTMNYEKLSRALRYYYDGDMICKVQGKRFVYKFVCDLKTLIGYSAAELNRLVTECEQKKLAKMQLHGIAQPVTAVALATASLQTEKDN
# Outline: as §1
# [4] = biological target: T4, ERG (Homo sapiens, UniProt P11308 1-479); settings: protein: recombinant; tags: N-terminal GST; dsDNA, one strand shown
# T4 sequence: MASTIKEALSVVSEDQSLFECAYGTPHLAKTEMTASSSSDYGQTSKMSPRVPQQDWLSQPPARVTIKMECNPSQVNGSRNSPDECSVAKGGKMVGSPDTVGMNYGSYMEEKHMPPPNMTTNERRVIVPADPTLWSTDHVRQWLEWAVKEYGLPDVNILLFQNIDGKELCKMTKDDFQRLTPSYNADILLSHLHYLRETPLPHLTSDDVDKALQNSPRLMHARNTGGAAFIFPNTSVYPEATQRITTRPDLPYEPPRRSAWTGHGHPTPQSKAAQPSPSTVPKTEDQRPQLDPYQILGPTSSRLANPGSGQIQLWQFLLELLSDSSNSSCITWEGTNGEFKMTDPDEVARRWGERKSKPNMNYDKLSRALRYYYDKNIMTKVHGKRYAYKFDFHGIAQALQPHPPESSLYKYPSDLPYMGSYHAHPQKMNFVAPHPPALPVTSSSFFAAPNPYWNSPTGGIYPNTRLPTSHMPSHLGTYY
# Outline: as §1
# [5] = biological target: ELF1 (Homo sapiens, UniProt P32519 1-619); settings: protein: recombinant; tags: N-terminal GST; dsDNA, one strand shown
# Chain of ELF1 (P32519 whole entry): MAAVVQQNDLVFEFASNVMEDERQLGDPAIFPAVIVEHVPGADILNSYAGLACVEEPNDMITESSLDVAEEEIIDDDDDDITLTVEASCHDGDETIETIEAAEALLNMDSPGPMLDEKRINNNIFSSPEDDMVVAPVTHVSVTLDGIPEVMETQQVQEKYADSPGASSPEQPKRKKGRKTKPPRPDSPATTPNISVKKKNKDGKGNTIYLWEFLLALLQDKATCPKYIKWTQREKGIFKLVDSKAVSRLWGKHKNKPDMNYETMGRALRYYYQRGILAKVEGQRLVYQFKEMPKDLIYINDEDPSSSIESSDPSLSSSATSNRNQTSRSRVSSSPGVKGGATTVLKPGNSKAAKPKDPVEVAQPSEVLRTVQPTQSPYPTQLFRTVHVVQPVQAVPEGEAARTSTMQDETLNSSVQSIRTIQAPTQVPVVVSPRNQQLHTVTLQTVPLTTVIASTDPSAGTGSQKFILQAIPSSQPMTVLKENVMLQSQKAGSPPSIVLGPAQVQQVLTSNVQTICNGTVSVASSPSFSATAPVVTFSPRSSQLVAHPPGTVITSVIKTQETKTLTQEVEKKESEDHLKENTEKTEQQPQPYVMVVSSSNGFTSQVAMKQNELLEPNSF
# Outline: as §1
# [6] = biological target: T5, EHF (Homo sapiens, UniProt Q9NZC4 1-300); settings: protein: recombinant; tags: N-terminal GST; dsDNA, one strand shown
# T5 sequence: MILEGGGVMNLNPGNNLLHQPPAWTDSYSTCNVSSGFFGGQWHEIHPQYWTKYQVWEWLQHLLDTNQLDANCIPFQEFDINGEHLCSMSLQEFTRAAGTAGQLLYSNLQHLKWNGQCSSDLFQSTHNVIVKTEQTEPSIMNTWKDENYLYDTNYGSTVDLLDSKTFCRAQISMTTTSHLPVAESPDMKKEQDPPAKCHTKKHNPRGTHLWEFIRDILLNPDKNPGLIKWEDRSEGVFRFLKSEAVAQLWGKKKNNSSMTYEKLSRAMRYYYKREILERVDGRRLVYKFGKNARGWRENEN
# Outline: as §1
# [7] = biological target: SPI1 (Homo sapiens, UniProt P17947 1-270); settings: protein: recombinant; tags: N-terminal GST; dsDNA, one strand shown
# Outline: as §1
# [8] = biological target: SPIB (Homo sapiens, UniProt Q01892 1-262); settings: protein: recombinant; tags: N-terminal GST; dsDNA, one strand shown
# Chain of SPIB (Q01892 whole entry): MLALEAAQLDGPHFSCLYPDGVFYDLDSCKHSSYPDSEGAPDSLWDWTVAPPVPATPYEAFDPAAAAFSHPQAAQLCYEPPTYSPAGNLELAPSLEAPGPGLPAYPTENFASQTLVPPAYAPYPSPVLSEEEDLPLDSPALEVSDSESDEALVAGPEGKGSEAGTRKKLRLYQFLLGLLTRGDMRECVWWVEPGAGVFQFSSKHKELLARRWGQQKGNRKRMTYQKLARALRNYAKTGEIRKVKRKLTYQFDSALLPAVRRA
# Outline: as §1
# [9] = biological target: T6, ELK3 (Homo sapiens, UniProt P41970 1-407); settings: protein: recombinant; tags: N-terminal GST; dsDNA, one strand shown
# T6 sequence: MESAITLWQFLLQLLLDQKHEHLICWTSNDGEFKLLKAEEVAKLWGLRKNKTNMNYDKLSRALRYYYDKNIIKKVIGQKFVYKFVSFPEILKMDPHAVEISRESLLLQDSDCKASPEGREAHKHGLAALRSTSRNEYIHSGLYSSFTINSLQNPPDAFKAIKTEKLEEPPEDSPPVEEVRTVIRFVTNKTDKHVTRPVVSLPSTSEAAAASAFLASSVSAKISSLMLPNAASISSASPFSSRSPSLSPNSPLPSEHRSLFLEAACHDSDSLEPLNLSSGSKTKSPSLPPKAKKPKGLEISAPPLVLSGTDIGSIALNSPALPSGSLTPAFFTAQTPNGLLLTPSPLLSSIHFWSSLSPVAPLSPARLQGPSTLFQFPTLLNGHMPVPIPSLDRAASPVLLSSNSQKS
# Outline: as §1
# [10] = biological target: T7, FEV (Homo sapiens, UniProt Q99581 1-238); settings: protein: recombinant; tags: N-terminal GST; dsDNA, one strand shown
# T7 sequence: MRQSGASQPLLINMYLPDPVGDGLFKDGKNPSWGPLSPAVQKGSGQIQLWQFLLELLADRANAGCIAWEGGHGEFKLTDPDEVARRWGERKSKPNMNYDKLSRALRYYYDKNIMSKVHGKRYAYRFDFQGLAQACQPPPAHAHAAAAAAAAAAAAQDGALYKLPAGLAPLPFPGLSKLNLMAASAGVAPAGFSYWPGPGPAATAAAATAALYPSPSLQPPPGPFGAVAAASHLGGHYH
# Outline: as §1
# [11] = biological target: ETV5 (Homo sapiens, UniProt P41161 1-510); settings: protein: recombinant; tags: N-terminal GST; dsDNA, one strand shown
# Chain of ETV5 (P41161 whole entry): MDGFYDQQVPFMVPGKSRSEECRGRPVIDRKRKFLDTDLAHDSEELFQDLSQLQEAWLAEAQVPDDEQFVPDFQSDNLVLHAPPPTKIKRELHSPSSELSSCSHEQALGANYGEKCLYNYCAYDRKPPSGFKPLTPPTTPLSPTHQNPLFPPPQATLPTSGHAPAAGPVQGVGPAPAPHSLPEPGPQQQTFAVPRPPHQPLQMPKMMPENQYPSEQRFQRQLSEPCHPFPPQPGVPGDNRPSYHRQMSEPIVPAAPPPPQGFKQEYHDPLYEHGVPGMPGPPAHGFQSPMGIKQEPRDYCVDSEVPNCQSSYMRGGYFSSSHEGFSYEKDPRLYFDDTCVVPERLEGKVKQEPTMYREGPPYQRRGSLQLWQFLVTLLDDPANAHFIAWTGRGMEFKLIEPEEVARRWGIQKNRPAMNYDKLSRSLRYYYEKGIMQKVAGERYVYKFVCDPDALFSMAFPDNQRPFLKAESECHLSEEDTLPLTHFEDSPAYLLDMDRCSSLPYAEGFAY
# Outline: as §1
# [12] = biological target: HSF1 (Homo sapiens, UniProt Q00613 1-529); settings: protein: recombinant; tags: N-terminal GST; chain copies: 3; dsDNA, one strand shown
# Chain of HSF1 (Q00613 whole entry): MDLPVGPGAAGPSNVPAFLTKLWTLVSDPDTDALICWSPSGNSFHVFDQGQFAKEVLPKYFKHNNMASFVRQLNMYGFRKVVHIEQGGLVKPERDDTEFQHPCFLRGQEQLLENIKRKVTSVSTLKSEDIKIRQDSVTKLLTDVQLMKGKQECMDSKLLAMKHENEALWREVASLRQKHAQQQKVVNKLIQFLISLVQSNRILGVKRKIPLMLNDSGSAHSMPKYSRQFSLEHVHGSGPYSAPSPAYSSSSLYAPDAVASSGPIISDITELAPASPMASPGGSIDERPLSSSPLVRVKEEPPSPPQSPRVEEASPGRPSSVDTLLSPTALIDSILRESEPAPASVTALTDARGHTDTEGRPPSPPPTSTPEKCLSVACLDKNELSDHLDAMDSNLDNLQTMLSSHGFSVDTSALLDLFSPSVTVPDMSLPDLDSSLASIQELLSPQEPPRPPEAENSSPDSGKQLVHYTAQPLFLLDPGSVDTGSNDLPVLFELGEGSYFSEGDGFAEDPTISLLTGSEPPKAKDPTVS
# Outline: as §1
# [13] = biological target: T8, SPIC (Homo sapiens, UniProt Q8N5J4 1-248); settings: protein: recombinant; tags: N-terminal GST; dsDNA, one strand shown
# T8 sequence: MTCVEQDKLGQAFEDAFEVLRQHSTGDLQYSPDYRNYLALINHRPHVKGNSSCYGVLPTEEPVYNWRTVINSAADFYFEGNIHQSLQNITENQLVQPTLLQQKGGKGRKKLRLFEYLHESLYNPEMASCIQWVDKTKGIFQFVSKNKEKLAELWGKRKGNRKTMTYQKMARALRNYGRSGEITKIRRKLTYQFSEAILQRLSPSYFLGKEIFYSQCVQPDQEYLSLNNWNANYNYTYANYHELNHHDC
# Outline: as §1
# [14] = biological target: ELF4 (Homo sapiens, UniProt Q99607 1-663); settings: protein: recombinant; tags: N-terminal GST; dsDNA, one strand shown
# Chain of ELF4 (Q99607 whole entry): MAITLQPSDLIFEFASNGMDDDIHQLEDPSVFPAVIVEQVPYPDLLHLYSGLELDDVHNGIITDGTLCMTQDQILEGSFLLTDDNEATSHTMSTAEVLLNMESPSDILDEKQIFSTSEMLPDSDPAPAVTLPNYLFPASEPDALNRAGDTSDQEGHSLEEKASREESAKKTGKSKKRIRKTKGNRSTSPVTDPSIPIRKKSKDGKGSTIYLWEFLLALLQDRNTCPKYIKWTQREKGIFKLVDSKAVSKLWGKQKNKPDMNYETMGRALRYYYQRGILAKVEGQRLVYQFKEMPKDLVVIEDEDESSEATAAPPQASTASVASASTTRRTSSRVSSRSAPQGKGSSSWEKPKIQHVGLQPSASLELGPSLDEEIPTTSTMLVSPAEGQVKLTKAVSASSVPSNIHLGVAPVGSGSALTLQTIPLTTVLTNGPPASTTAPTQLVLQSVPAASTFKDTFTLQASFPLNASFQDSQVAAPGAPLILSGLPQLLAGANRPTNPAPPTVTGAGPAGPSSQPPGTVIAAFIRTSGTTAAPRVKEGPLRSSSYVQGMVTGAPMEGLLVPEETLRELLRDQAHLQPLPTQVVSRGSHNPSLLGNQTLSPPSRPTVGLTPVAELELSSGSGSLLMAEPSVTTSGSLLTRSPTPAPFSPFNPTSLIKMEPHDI
# Outline: as §1
# [15] = biological target: T9, ELK4 (Homo sapiens, UniProt P28324-2 1-405); settings: protein: recombinant; tags: N-terminal GST; dsDNA, one strand shown
# T9 sequence: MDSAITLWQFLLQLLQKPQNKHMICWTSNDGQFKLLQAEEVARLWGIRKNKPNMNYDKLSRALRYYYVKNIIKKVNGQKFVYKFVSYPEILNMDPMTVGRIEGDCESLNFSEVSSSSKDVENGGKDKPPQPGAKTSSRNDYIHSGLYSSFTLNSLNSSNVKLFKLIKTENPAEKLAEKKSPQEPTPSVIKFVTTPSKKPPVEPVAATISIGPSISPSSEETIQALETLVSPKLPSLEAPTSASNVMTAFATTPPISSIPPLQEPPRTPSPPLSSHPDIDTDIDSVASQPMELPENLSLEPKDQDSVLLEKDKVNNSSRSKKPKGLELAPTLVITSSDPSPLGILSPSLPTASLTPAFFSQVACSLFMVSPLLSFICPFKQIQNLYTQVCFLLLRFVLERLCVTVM
# Outline: as §1
# [16] = biological target: T10, ETV2 (Homo sapiens, UniProt O00321 1-342); settings: protein: recombinant; tags: N-terminal GST; dsDNA, one strand shown
# T10 sequence: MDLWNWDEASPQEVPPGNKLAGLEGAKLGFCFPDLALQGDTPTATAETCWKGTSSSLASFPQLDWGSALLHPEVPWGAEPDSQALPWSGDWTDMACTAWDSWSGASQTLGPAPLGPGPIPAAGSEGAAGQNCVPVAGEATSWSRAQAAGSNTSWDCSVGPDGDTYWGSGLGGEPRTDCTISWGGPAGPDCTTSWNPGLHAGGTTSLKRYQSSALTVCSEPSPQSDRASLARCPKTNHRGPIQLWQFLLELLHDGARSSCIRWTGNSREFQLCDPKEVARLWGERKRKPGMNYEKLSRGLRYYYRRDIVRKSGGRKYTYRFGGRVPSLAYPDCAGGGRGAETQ
# Outline: as §1
# [17] = biological target: T11, ELF3 (Homo sapiens, UniProt P78545 1-371); settings: protein: recombinant; tags: N-terminal GST; dsDNA, one strand shown
# T11 sequence: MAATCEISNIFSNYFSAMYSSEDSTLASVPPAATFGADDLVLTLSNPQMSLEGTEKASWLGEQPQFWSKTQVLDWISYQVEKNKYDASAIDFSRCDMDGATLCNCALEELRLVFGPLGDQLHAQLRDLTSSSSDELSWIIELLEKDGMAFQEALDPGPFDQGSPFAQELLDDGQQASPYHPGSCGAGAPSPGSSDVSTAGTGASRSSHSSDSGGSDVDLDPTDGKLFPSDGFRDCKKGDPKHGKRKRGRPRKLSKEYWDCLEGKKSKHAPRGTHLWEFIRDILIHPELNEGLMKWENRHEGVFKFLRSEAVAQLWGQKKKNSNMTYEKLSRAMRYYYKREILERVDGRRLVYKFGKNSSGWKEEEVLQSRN
# Outline: as §1
# [18] = biological target: CRX (Homo sapiens, UniProt O43186 1-299); settings: protein: recombinant; tags: N-terminal GST; dsDNA, one strand shown
# Chain of CRX (O43186 whole entry): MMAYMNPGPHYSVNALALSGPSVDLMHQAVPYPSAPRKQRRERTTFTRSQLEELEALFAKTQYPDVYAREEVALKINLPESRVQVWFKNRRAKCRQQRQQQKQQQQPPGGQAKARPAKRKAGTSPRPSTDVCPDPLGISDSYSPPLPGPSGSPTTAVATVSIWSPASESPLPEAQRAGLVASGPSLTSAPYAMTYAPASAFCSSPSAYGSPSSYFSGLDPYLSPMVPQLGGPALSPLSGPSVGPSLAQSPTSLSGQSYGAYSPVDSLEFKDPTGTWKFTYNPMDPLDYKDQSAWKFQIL
# Outline: as §1
# [19] = biological target: ETV1 (Homo sapiens, UniProt P50549 1-477); settings: protein: recombinant; tags: N-terminal GST; dsDNA, one strand shown
# Chain of ETV1 (P50549 whole entry): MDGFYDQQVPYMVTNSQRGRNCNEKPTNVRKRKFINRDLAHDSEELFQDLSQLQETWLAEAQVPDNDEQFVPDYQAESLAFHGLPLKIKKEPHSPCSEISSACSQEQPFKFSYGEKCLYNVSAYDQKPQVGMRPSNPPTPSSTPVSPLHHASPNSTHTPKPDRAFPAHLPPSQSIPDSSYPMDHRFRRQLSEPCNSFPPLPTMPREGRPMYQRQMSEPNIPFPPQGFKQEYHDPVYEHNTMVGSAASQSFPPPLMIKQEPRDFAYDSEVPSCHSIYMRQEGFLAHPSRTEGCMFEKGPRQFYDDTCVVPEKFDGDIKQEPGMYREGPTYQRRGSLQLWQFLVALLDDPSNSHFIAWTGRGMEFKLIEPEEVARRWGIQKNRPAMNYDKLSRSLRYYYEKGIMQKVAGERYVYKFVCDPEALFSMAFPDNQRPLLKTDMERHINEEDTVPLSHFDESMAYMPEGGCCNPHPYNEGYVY
# Outline: as §1
sequence,measurement,setting,value
TTTGTT,binding signal,[1],"1.26 fold enrichment (6-mer frequency, TF over GST control)"
same,binding signal,[2],"1.29 fold enrichment (6-mer frequency, TF over GST control)"
same,binding signal,[3],"1.31 fold enrichment (6-mer frequency, TF over GST control)"
same,binding signal,[4],"1.28 fold enrichment (6-mer frequency, TF over GST control)"
same,binding signal,[5],"1.29 fold enrichment (6-mer frequency, TF over GST control)"
same,binding signal,[6],"1.35 fold enrichment (6-mer frequency, TF over GST control)"
same,binding signal,[7],"1.22 fold enrichment (6-mer frequency, TF over GST control)"
same,binding signal,[8],"1.17 fold enrichment (6-mer frequency, TF over GST control)"
same,binding signal,[9],"1.3 fold enrichment (6-mer frequency, TF over GST control)"
same,binding signal,[10],"1.19 fold enrichment (6-mer frequency, TF over GST control)"
same,binding signal,[11],"1.25 fold enrichment (6-mer frequency, TF over GST control)"
same,binding signal,[12],"1.3 fold enrichment (6-mer frequency, TF over GST control)"
same,binding signal,[13],"1.29 fold enrichment (6-mer frequency, TF over GST control)"
same,binding signal,[14],"1.3 fold enrichment (6-mer frequency, TF over GST control)"
same,binding signal,[15],"1.46 fold enrichment (6-mer frequency, TF over GST control)"
same,binding signal,[16],"1.33 fold enrichment (6-mer frequency, TF over GST control)"
same,binding signal,[17],"1.35 fold enrichment (6-mer frequency, TF over GST control)"
same,binding signal,[18],"1.46 fold enrichment (6-mer frequency, TF over GST control)"
same,binding signal,[19],"1.25 fold enrichment (6-mer frequency, TF over GST control)"
